# In PubChem BioAssay (NCI):
# This is part of a sample that, as a whole, favours compounds with a hit. Of some 83,000 tested, about 20% had one in any assay.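 Values shown are percent growth following 48 h exposure of cells in 96-well plates to a single concentration of compound; below 10 was considered active.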 A number with no mark means an inactive call. The source made the active and inactive calls.
# Experiments:
# Assay in all cases: NCI-60 one-dose screen, 48 h (100 = growth as untreated, 0 = no growth, -100 = all killed)
# Conditions in all cases: 10 µM unless noted
# HCT-15 colon = test system: HCT-15 colon
# HT29 colon = test system: HT29 colon
# SNB-75 CNS = test system: SNB-75 CNS
# SNB-19 CNS = test system: SNB-19 CNS
# U251 CNS = test system: U251 CNS
# PC-3 prostate = test system: PC-3 prostate
# SK-MEL-5 melanoma = test system: SK-MEL-5 melanoma
# UACC-62 melanoma = test system: UACC-62 melanoma
# LOX IMVI melanoma = test system: LOX IMVI melanoma
# SK-MEL-28 melanoma = test system: SK-MEL-28 melanoma
# SK-MEL-2 melanoma = test system: SK-MEL-2 melanoma
# EKVX NSCLC = test system: EKVX NSCLC
# SN12C renal = test system: SN12C renal
# UO-31 renal = test system: UO-31 renal
# TK-10 renal = test system: TK-10 renal
# ACHN renal = test system: ACHN renal
# CAKI-1 renal = test system: CAKI-1 renal
# A498 renal = test system: A498 renal
# CCRF-CEM leukemia = test system: CCRF-CEM leukemia
# MOLT-4 leukemia = test system: MOLT-4 leukemia
Compound,growth (HCT-15 colon),growth (HT29 colon),growth (SNB-75 CNS),growth (SNB-19 CNS),growth (U251 CNS),growth (PC-3 prostate),growth (SK-MEL-5 melanoma),growth (UACC-62 melanoma),growth (LOX IMVI melanoma),growth (SK-MEL-28 melanoma),growth (SK-MEL-2 melanoma),growth (EKVX NSCLC),growth (SN12C renal),growth (UO-31 renal),growth (TK-10 renal),growth (ACHN renal),growth (CAKI-1 renal),growth (A498 renal),growth (CCRF-CEM leukemia),growth (MOLT-4 leukemia)
Cn1c(=O)c2c(nc(N/N=C/c3ccccc3Cl)n2C)n(C)c1=O,105%,93.6%,93.6%,108%,101%,99.3%,109%,104%,98.2%,122%,81.6%,106%,99%,81.5%,101%,103%,97.8%,170%,94.5%,95.7%
CCCCCCCOc1cccc(/C=C2\N=C3SCCCN3C2=O)c1,87.5%,88.9%,91.2%,92.8%,91.1%,85.3%,90.1%,79.6%,96.2%,100%,95.5%,92.7%,94.1%,78.7%,96.2%,96.4%,94.4%,94.6%,111%,100%
COc1ccc(-c2nc(SCCC(C)C)nc(Nc3ccc(C(=O)O)cc3)c2C#N)cc1,60.6%,84%,92.2%,88.8%,81.5%,58.4%,73.9%,86.8%,82.6%,89.7%,70%,87.7%,90.6%,67%,86.7%,83.9%,92.1%,62.5%,73.5%,78.7%
CC(=O)O[C@H]1CC[C@]2(C)[C@H]3CC=C4[C@@H]5CC(C)(C)CC[C@]5(C(=O)OCC(COC(=O)C(Cl)Cl)(COC(=O)C(Cl)Cl)NC(=O)C(Cl)Cl)CC[C@@]4(C)[C@]3(C)CC[C@H]2C1(C)C,46.7%,8.55% (active),85.9%,90.4%,45.1%,22.7%,71.9%,84.4%,65.9%,87.3%,77.7%,65%,71.8%,62.5%,78.1%,62.4%,63%,93.2%,64.8%,44.9%
O=C1/C(=C/c2cc(F)cc(F)c2)Cc2cc(F)cc(F)c21,95.4%,92.3%,93.9%,86.8%,104%,88.1%,76.8%,85.6%,86.8%,96.7%,93.7%,88%,106%,70.9%,102%,92.7%,77.6%,90.2%,110%,87.3%
CCOC(=O)Nc1ccc2nc(Sc3ccc(Cl)cc3)sc2c1,25.5%,19.4%,-12% (active),48.3%,36.1%,34.3%,6.76% (active),33.8%,47.9%,38.1%,46.8%,57.6%,40.4%,43.9%,53.1%,61.5%,19.2%,58%,20.2%,37.8%
O=C(Nc1ccc([N+](=O)[O-])cc1)c1cc2ccccc2cc1O,0.0174% (active),24.4%,-6.38% (active),23.7%,2.66% (active),-11.2% (active),-86.8% (active),-28.8% (active),-1.01% (active),7.4% (active),-66.7% (active),2.38% (active),1.45% (active),-7.29% (active),-19.5% (active),-6.44% (active),-13.7% (active),-42.5% (active),1.14% (active),-7.97% (active)
N=c1nc(N2CCCCC2)cc(N)n1O,97%,107%,93.5%,99.8%,101%,103%,94.8%,104%,110%,111%,118%,108%,98.8%,104%,112%,97.5%,101%,117%,112%,93%
CCCCn1cnc2c(SCc3ccc([N+](=O)[O-])cc3)nc(N)nc21,88.2%,98.6%,95.7%,86%,90.6%,89.8%,85.8%,80.4%,88%,117%,91.5%,103%,87%,65.2%,85%,87.5%,87.7%,86.3%,86.3%,24.3%
NC(N)=N/N=C/c1cccc(Cl)c1Cl,82.7%,24%,63.8%,85.8%,73.3%,89.2%,85.6%,90.5%,76.4%,99.2%,106%,69.2%,90.1%,66.3%,88%,84.2%,59.1%,61.6%,52.7%,47.6%
C[C@H](NC(=O)c1snnc1C1CC1)c1c(F)cccc1Cl,93.9%,119%,95.1%,142%,90%,98.9%,98.2%,87.8%,93.9%,110%,108%,115%,104%,94%,129%,92.1%,115%,96.4%,110%,101%
CCOC(=O)C1=C(C(=O)OCC)N(c2cc(OC)c(OC)c(OC)c2)C(N)=C(C#N)C1c1cc(=O)[nH]c2ccccc12 (stereo not given),106%,112%,83%,98.4%,98.7%,123%,95.9%,88.6%,93.7%,114%,115%,89.3%,98.5%,76.8%,100%,97.6%,87%,78.1%,113%,100%
c1csc(-c2cnc3nonc3n2)c1,89.7%,91.2%,79.8%,81.6%,88%,66.3%,87.9%,79.3%,62.6%,104%,105%,101%,86.7%,66.5%,128%,85.7%,90.3%,88.1%,79.7%,78.9%
O=C(CCl)Nc1cc(O)c2c(c1)C(=O)c1cccc(O)c1C2=O,-82.2% (active),-88% (active),7.38% (active),-36.5% (active),-96.2% (active),-63.6% (active),-95% (active),-67.3% (active),-68.2% (active),2.89% (active),-49.4% (active),5% (active),-43.1% (active),-87% (active),-87.3% (active),-91.2% (active),-94% (active),-0.734% (active),-45% (active),-56.3% (active)
COc1ccc(-c2cnc(-c3ccncc3-c3cccc(OC)c3)o2)cc1,7.4% (active),-36.6% (active),41.2%,25.8%,24.3%,16.9%,-20.4% (active),24.9%,27.3%,57.6%,5.27% (active),58.1%,15%,42.6%,30.5%,17.1%,32%,35.3%,3.12% (active),11.5%
